Laboratory results from PubChem BioAssay.
Several values for one entry are separate records, joined by “and”; a condition that tells them apart may be missing. Equal values may be shown once. Unmarked numbers belong to inactive results. How the calls were made is not given here.

Target: L-lactate dehydrogenase (Plasmodium falciparum (isolate CDC / Honduras)) (UniProt Q27743)
Experiment: PfLDH activity inhibition – cell lysate, 3D7 strain, counter-screen for P. falciparum growth inhibition project (AID 2304);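 further: 0% = vehicle and 100% = reference inhibitor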
Conditions: P. falciparum 3D7 crude extract, LDH APAD/NBT absorbance; at 2 µM; active compounds read high

Chain of L-lactate dehydrogenase (Plasmodium falciparum (isolate CDC / Honduras)) (Q27743 whole entry, looked up): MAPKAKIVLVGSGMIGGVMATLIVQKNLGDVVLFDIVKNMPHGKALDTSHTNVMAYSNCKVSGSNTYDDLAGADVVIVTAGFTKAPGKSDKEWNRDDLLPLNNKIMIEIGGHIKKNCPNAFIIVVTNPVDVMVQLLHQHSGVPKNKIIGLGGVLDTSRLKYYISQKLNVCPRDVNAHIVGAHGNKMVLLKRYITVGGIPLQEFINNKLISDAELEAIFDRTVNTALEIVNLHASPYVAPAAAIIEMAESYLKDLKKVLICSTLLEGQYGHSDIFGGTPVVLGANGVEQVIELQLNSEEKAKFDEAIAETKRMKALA

Row | SMILES | inhibition
1 | c1ccc(C(OCCC2CCN(Cc3cccc4cccnc34)CC2)c2ccccc2)cc1 | 0%
2 | Cc1ccc(C)c(C=CC(=O)NC2CCC(CN3CCC(c4c[nH]c5ccccc45)CC3)CC2)c1 (configuration not stated) | 3% and 5%
3 | Cc1cc(N)nc2ccc(CNCCc3ccccc3Br)cc12 | 7%
4 | Fc1ccc(N(c2nc(-c3cc(F)cc(C(F)(F)F)c3)cs2)C2CCNCC2)cc1 | -3%
5 | CC(Cc1ccc(SC(C)C)cc1)NCC(O)c1cccc(Cl)c1 (configuration not stated) | -3%
6 | CC[C@H]1CN2CC[C@@H]1C[C@H]2[C@H](O)c1cc(-c2ccc(F)cc2)nc2ccc(O)cc12 | -2%
7 | CC(=O)Nc1ccc2[nH]cc(C3CCN(CC4CCN(C(=O)/C=C/c5ccc(Cl)c(Cl)c5)CC4)CC3)c2c1 | -1%
8 | COc1ccc(O)c(CN2CCN(c3cc(C)ccc3C)CC2)c1 | 2%
9 | CCN1CC=C(c2c[nH]c3ccccc23)CC1 | -1%
10 | CC[C@H]1CN2CC[C@H]1C[C@H]2[C@H](O)c1cc(/C=C/c2ccc(F)cc2)nc2ccc(OC)cc12 | -1%
11 | O=C(NCc1ccc(S(=O)(=O)N2CCC(CN3CCC(c4c[nH]c5ccccc45)CC3)CC2)s1)c1ccccc1 | 5%
12 | COC(=O)c1ccc(CC(C)NCC(O)c2cccc(Cl)c2Cl)cc1 (configuration not stated) | -6%
13 | COCCNCc1cccc(-c2ccc(CN(C(=O)Nc3ccccc3)C3CCN(Cc4ccccc4)CC3)cc2)c1 | -4%
14 | C=Cc1cc(OC)c2c(c1)c(=O)oc1c2cc(OC)c2c(O)ccc([C@H]3O[C@H]([C@@H](C)O)[C@H](O)[C@H]3O)c21 | 0%
15 | c1ccc(C(OCCC2CCN(Cc3cccnc3)CC2)c2ccccc2)cc1 | 5%
16 | N#Cc1ccc(N(CC(=O)NCCc2ccccc2)CC2CC2)c2ccccc12 | -3%
17 | Cc1ccc(C)c(N2CCN(Cc3ccccc3O)CC2)c1 | 5%
18 | CC[C@H]1CN2CC[C@H]1C[C@H]2[C@H](O)c1cc(N2CCCC(CO)C2)nc2ccc(OC)cc12 (some centres not stated) | 2%
19 | COc1cccc(CN2CCC(CCOC(c3ccccc3)c3ccc(Cl)cc3)CC2)c1O (configuration not stated) | -2%

Row | SMILES | inhibition
20 | CN1CC=C(c2c[nH]c3ccc(-c4ccccc4)cc23)CC1 | -1%
21 | Cc1csc(NC2=NCCN2)n1 | 0%
22 | CSc1ccc(C[C@@H](C)NC[C@H](O)c2cccc(Cl)c2)cc1 | 2%
23 | O=C(c1cc(C(F)(F)F)cc(C(F)(F)F)c1)N1CC[C@H](CCN2CCC3(CC2)C(=O)NCN3c2ccccc2)C[C@H]1Cc1ccc(Cl)c(Cl)c1 | -4%
24 | CC[C@H]1CN2CC[C@H]1C[C@H]2[C@H](O)c1cc(-c2ccc(SC)cc2)nc2ccc(OC)cc12 | -1%
25 | CC(C)CNCc1cccc(-c2cccc(CN(C(=O)Nc3ccccc3)C3CCN(Cc4ccccc4)CC3)c2)c1 | 3%
26 | Cc1ccc(CC(C)NCC(O)c2cccc(C(F)(F)F)c2)cc1F (configuration not stated) | 3%
27 | O=C(Nc1ccc(Oc2ccccc2)cc1)NC1CCC(CN2CCC(c3c[nH]c4ccccc34)CC2)CC1 (configuration not stated) | 4%
28 | O=C(/C=C/c1ccc(Cl)c(Cl)c1)N(Cc1ccccc1)C1CCC(CN2CCC(c3c[nH]c4ccccc34)CC2)CC1 (configuration not stated) | -6%
29 | CNCCCCCCOc1ccc(CC(C)NCC(O)c2cccc(C(F)(F)F)c2)cc1 (configuration not stated) | 3%
30 | CC[C@H]1CN2CC[C@@H]1C[C@@H]2[C@@H](O)c1cc(-c2ccc(F)cc2)nc2ccc(OC)cc12 | -4%
31 | COCCNCc1ccc(-c2ccc(CN(C(=O)NC3CCCCC3)C3CCN(Cc4ccccc4)CC3)cc2)cc1 | -1%
32 | CCCCn1c(C)c(C(=O)OCC)c2cc(OC(C)=O)c(Br)cc21 | -1%
33 | Cn1cc(CN2CCC(CCOC(c3ccccc3)c3ccccc3)CC2)cn1 | -5%
34 | O=C(Cc1cc(=O)oc2cc(O)ccc12)NC1CCC(CN2CCC(c3c[nH]c4ccccc34)CC2)CC1 (configuration not stated) | -1%
35 | CC(C)c1ccc(C=CC(=O)NC2CCC(CN3CCC(c4c[nH]c5ccccc45)CC3)CC2)cc1 (configuration not stated) | -3%
36 | COc1ccc(CC(C)NCC(O)c2cccc(Br)c2)cc1 (configuration not stated) | -1%
37 | C=C[C@H]1CN2CC[C@@H]1C[C@H]2[C@H](O)c1cc(-c2ccc(F)cc2)nc2ccc(OC)cc12 | -1%
